These results are taken from PubChem BioAssay (NCATS).

Results filed as inconclusive are left out. Calls of active or inactive are those of the source. Unless noted, calls come from the whole dose curve; as a rule, active = well fitted curve in the direction sought with a large enough effect; inconclusive = small, poorly fitted or top-dose-only effect, or another doubt; inactive = no such curve, though single readings can be large; an effect the other way counts as inactive or inconclusive.

For assay [1], the target named is Cytochrome P450 3A4 (Homo sapiens) (UniProt P08684). In words: qHTS Assay for Inhibitors and Substrates of Cytochrome P450 3A4 (AID 884). For activity change, negative = inhibition: % is set by controls: 0 for no effect and ±100 for the full control effect. Note: nearly all actives have a fitted effect of over 50% in size. Note: potency is the fitted concentration of half-maximal effect. The procedure, abridged:
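20 nM human CYP3A4 with 25 uM Luciferin-PPXE (at KM) in 200 mM KPO4, preincubated 10 min with compound; NADPH regeneration started a 60 min RT reaction. Luciferin detected by luminescence, normalized to 57 uM ketoconazole as full inhibition.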
In general terms: Quantitative high-throughput screening tests each substance at several concentrations.

The target is the same in assay [2]. In words: qHTS Assay for Activators of Cytochrome P450 3A4 (AID 885). Note: nearly all actives have a fitted effect of over 65% in size. The procedure, abridged:
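Steps: enzyme/substrate mix dispensed; compound added, 10 min RT; NADPH regeneration solution added, 60 min RT; luciferin detection buffer stops reaction; 20 min later luminescence measured.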

Assay [3] in a line: Confirmation and Secondary Assay for Modulators of Hemoglobin Beta Chain Splicing at IVS2 654 locus (AID 910).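 Note: HeLa cells stably carrying EGFP split by mutant beta-globin IVS2-654 intron; per-well total GFP intensity by laser scanning cytometry after 2-day treatment; % of control where 0% means no effect.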 The procedure, abridged: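 Readout: per-well total peak green fluorescence (488 nm ex, 500–520 nm em) from objects 5–250 µm, reflecting correct splicing of an EGFP-654 reporter. Compounds were applied for 2 days at 37 °C to overnight-plated HeLa EGFP-654 cells; controls were DMSO and 500 nM IVS2-654 PNA.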

Assay [4] is described as follows: Confirmation and Secondary Assay for Modulators of Hemoglobin Beta Chain Splicing at IVS2 705 locus (AID 930).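 Note: HeLa cells stably expressing the EGFP-705 splicing reporter; % of control where 0% means no effect.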 The procedure, abridged: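 Assay measures total GFP intensity per well in HeLa EGFP-705 cells after 2 days with compound; mis-splicing normally truncates EGFP, so fluorescence indicates corrected splicing.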
A short description of assay [5]: qHTS Assay for Lipid Storage Modulators (AID 1519; calls by dose curve; for activity change, negative = inhibition: % is set by controls: 0 for no effect and ±100 for the full control effect). The conditions noted are these: Drosophila S3 cells, BODIPY lipid droplet/cell ratio, laser cytometry, cells loaded with oleic acid; for activity change, negative = inhibition: at 57.5 µM (top of the series). The procedure, abridged:
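Cells seeded at 5,000 per well were treated with compounds over a concentration series and loaded with oleic acid (400 uM, as added). Lipid droplet fluorescence (488 nm excitation, 500-530 nm channel) was read by laser-scanning cytometry and normalized to 20 uM Triacsin C.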

Assay [6] has as its target Ubiquitin carboxyl-terminal hydrolase 1 (Homo sapiens) (UniProt O94782). In words: Inhibitors of USP1/UAF1: Pilot qHTS (AID 504865).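 Note: rhodamine fluorescence freed from ubiquitin-rhodamine substrate followed over time; top concentration of the series differs between compounds; % is set by controls: 0 for no effect and ±100 for the full control effect; nearly all actives have a fitted effect of over 35% in size.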 The procedure, abridged:
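Kinetic fluorescence assay: 1nM USP1/UAF1, 15 min compound preincubation, then 150nM Ub-Rho; 480/540 nm.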

The mark [7] stands for this setting: measured here: cell count channel max response.
[8] abbreviates: measured here: lipid channel max response.

Sequence of Cytochrome P450 3A4 (Homo sapiens) (P08684 whole entry, looked up): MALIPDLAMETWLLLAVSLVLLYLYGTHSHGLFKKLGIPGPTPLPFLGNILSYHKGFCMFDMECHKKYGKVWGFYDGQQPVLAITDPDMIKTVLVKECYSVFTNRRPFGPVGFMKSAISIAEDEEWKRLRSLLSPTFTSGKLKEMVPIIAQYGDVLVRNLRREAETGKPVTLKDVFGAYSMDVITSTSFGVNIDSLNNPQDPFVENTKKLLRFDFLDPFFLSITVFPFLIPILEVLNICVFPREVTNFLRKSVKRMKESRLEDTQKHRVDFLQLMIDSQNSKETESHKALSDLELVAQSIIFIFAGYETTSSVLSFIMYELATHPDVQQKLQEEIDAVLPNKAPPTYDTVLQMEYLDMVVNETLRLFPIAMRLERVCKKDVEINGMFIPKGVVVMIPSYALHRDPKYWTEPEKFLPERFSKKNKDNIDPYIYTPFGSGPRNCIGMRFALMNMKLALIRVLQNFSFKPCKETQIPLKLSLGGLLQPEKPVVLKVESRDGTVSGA
Sequence of Ubiquitin carboxyl-terminal hydrolase 1 (Homo sapiens) (O94782 whole entry, looked up): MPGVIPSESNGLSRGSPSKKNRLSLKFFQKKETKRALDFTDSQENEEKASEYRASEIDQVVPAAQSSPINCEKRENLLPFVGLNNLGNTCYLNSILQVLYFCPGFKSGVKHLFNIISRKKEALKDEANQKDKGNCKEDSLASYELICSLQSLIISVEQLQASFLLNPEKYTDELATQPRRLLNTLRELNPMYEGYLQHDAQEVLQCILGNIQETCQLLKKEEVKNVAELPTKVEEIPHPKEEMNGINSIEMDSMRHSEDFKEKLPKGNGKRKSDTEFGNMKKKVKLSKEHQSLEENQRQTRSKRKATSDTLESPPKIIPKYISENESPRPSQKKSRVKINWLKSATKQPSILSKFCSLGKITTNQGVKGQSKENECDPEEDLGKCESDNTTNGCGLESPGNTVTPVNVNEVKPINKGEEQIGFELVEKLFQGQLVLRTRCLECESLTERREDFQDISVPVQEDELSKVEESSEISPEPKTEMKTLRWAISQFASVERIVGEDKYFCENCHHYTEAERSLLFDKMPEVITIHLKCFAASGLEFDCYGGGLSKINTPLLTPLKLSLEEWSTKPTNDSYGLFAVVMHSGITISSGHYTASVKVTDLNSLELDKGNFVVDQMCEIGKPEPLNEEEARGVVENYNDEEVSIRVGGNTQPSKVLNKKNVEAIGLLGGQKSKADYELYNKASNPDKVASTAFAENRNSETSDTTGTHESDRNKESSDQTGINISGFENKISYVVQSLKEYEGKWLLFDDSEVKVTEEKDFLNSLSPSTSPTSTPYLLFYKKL

For the compound `O=c1cc(-c2ccc(O)cc2)oc2ccc(O)cc12`, the Potency in assay [1] was 3.16 µM (active). Moreover, the Potency result in assay [2], in assay [3], in assay [4] and in assay [6] was “inactive” throughout. The activity change, negative = inhibition in assay [5] was 6.92% (inactive). Also, the max response in assay [5] (setting [7]) came out at 7.61%; in assay [5] (setting [8]), 15.4%.

In the case of `O=c1cc(-c2cccc(O)c2)oc2ccc(O)cc12`, the Potency in assay [1] is 3.98 µM (active). The Potency entry in assay [2], in assay [3], in assay [4] and in assay [6] was “inactive” each time. Also, the activity change, negative = inhibition in assay [5] was 13.1% (inactive). Moreover, the max response in assay [5] (setting [7]) is 3.49%; in assay [5] (setting [8]) it was 17.7%.

Turning to `CC(=O)N[C@H](Cc1c[nH]c2ccccc12)C(N)=O`, the Potency result in assay [1], in assay [3], in assay [4] and in assay [6] was “inactive” each time. Moreover, the activity change, negative = inhibition in assay [5] is 4.6% (inactive). For the same compound, the max response in assay [5] (setting [7]) stood at 3.77%; in assay [5] (setting [8]), 4.03%.

Turning to `CC1(C)OC2C[C@](O)(C(N)=O)C[C@H](O)[C@H]2O1` (stereo partly specified), the Potency result in assay [1], in assay [3], in assay [4] and in assay [6] was “inactive” in each case. For the same compound, the activity change, negative = inhibition in assay [5] was 3.65% (inactive). Moreover, the max response in assay [5] (setting [7]) amounted to 15.6%; in assay [5] (setting [8]), 23.7%.

`C/C=C(\C)C(=O)OC1[C@@H]2C=C3C4CC(=O)OC(c5ccoc5)[C@]4(C)CCC3[C@@](C)(C2=O)C(C(O)C(=O)OC)C1(C)C` (stereo partly specified): the Potency in assay [1] is 12.6 µM (active). Moreover, the Potency result in assay [2], in assay [3], in assay [4] and in assay [6] was “inactive” each time. Moreover, the activity change, negative = inhibition in assay [5] is -1.19% (inactive). Moreover, the values for the max response in assay [5] (setting [7]) and in assay [5] (setting [8]) were 8.66% and 12.5%, respectively.

Turning to `CC(=O)NC(CC(=O)O)C(=O)O` (stereo unspecified), the Potency entry in assay [1], in assay [3], in assay [4] and in assay [6] was “inactive” in each case. Besides, the activity change, negative = inhibition in assay [5] is 2.97% (inactive). The values for the max response in assay [5] (setting [7]) and in assay [5] (setting [8]) were 13.4% and 18%, respectively.

For `Cc1ccc2c(c1)CC[C@H]1CC(=O)CC[C@@]21C`, the Potency in assay [1] is 15.8 µM (active). Besides, the Potency result in assay [2], in assay [3], in assay [4] and in assay [6] was “inactive” throughout. In assay [5], the activity change, negative = inhibition was 2.54% (inactive). The results for the max response in assay [5] (setting [7]) and in assay [5] (setting [8]) were -2.47% and 1.9%, respectively.

On to `COC(=O)CC1C(C)(C)C(=O)C2CC3=C4CC(=O)OC(c5ccoc5)[C@]4(C)CCC3[C@@]1(C)C2=O` (stereo partly specified), for which the Potency in assay [1] was 1.58 µM (active). In addition, the Potency entry in assay [2], in assay [3], in assay [4] and in assay [6] was “inactive” each time. Besides, the activity change, negative = inhibition in assay [5] was 1.08% (inactive). The max response in assay [5] (setting [7]) came to 14.1%; in assay [5] (setting [8]), 18%.

Regarding `COc1cc(-c2coc3cc(O[C@H]4OC(CO)C(O)C(O)C4O)c(OC)c(O)c3c2=O)cc(O)c1OC` (stereo partly specified), the Potency entry in assay [1], in assay [3], in assay [4] and in assay [6] was “inactive” each time. For the same compound, the activity change, negative = inhibition in assay [5] is 7.43% (inactive). The max response in assay [5] (setting [7]) was 6.4%; in assay [5] (setting [8]), 13.8%.

Take `COc1cccc2c1CCC1CC(=O)CC[C@@]21C` (stereo partly specified): in assay [1], the Potency was 15.8 µM (active). Also, the Potency entry in assay [2], in assay [3], in assay [4] and in assay [6] was “inactive” throughout. Besides, in assay [5], the activity change, negative = inhibition was 4.57% (inactive). The max response is -12.9% in assay [5] (setting [7]) and -5.49% in assay [5] (setting [8]).

For `CC(=O)OC1CC2C(C)(C)C(O)CC(O)[C@@]2(C)C2CC[C@@]3(C)C(=CC(=O)OC3c3ccoc3)[C@]12C` (stereo partly specified), in assay [1], the Potency was 3.98 µM (active). Also, the Potency result in assay [2], in assay [3], in assay [4] and in assay [6] was “inactive” each time. Moreover, the activity change, negative = inhibition in assay [5] is 0.404% (inactive). For the same compound, the max response in assay [5] (setting [7]) is -0.781%; in assay [5] (setting [8]), 3.91%.

For the compound `CC(=O)NC1C(O)C[C@@](O)(C(=O)O)OC1[C@@H](O)C(O)CO` (stereo partly specified), the Potency entry in assay [1], in assay [3], in assay [4] and in assay [6] was “inactive” each time. Further, the activity change, negative = inhibition in assay [5] is 3.62% (inactive). Moreover, the max response stood at 13.3% in assay [5] (setting [7]) and 18.3% in assay [5] (setting [8]).
